Assay results from PubChem BioAssay AID1159580 (chemical genetic matrix, 2015).
The campaign covered roughly 5,500 compounds. About 2,000 (36%) were called active. Not shown: some 18% with an inconclusive outcome. Rule as the data show it: active = normalized growth mostly below about 0.91 (no sharp cut-off); inconclusive = no clear call, values can overlap the other calls; inactive = mostly above about 0.92. The list shows a part of the results.

Experiment: chemical genetic growth profiling, strain panel (AID 1159580);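 also: tested at 20 µM; growth read once vehicle control cultures reached saturation at 30 °C; 1 = growth at the plate median or of vehicle wells; lower values mean less growth of the strain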
Settings: growth OD

Measured: normalized growth

OC[C@@H](O)[C@@H](O[C@@H]1O[C@H](CO)[C@@H](O)[C@H](O)[C@H]1O)[C@H](O)[C@@H](O)CO
inactive: S. cerevisiae deletion strains, locus YJR075W, strain HOC1, stronger effect = lower value 1.01 | S. cerevisiae deletion strains, locus YKL009W, strain mrt4, stronger effect = lower value 1.02 | S. cerevisiae deletion strains, locus YKL068W, stronger effect = lower value 0.999 | S. cerevisiae deletion strains, locus YKL085W, strain MDH1 (second series), stronger effect = lower value 0.998 | S. cerevisiae deletion strains, locus YKL085W, strain MDH1, stronger effect = lower value 0.998 | S. cerevisiae deletion strains, locus YKL160W, strain elf1, stronger effect = lower value 1.02 | S. cerevisiae deletion strains, locus YKL190W, strain CNB1, stronger effect = lower value 1 | S. cerevisiae deletion strains, locus YKR001C, strain vps1, stronger effect = lower value 1.02 | S. cerevisiae deletion strains, locus YKR026C, strain gcn3, stronger effect = lower value 0.991 | S. cerevisiae deletion strains, locus YKR091W, strain srl3, stronger effect = lower value 0.996 | S. cerevisiae deletion strains, locus YLL001W, strain dnm1, stronger effect = lower value 1.01 | S. cerevisiae deletion strains, locus YLL026W, stronger effect = lower value 0.994 | S. cerevisiae deletion strains, locus YLL041C, strain sdh2, stronger effect = lower value 0.989 | S. cerevisiae deletion strains, locus YLR027C, strain aat2, stronger effect = lower value 0.997 | S. cerevisiae deletion strains, locus YLR039C, strain RIC1, stronger effect = lower value 1.06 | S. cerevisiae deletion strains, locus YLR058C, strain SHM2, stronger effect = lower value 1.01 | S. cerevisiae deletion strains, locus YLR102C, strain apc9, stronger effect = lower value 1.01 | S. cerevisiae deletion strains, locus YLR113W, strain HOG1, stronger effect = lower value 0.99 | S. cerevisiae deletion strains, locus YLR221C, strain rsa3, stronger effect = lower value 1.04 | S. cerevisiae deletion strains, locus YLR258W, strain gsy2, stronger effect = lower value 1 | S. cerevisiae deletion strains, locus YLR262C, strain YPT6 (second series), stronger effect = lower value 1.01 | S. cerevisiae deletion strains, locus YLR262C, strain YPT6, stronger effect = lower value 1.05 | S. cerevisiae deletion strains, locus YLR268W, strain sec22, stronger effect = lower value 0.999 | S. cerevisiae deletion strains, locus YLR320W, strain mms22, stronger effect = lower value 1.04 | S. cerevisiae deletion strains, locus YLR330W, strain CHS5, stronger effect = lower value 1.01 | S. cerevisiae deletion strains, locus YLR342W, strain FKS1 (second series), stronger effect = lower value 1.12 | S. cerevisiae deletion strains, locus YLR342W, strain FKS1, stronger effect = lower value 0.974 | S. cerevisiae deletion strains, locus YLR357W, strain rsc2, stronger effect = lower value 0.958 | S. cerevisiae deletion strains, locus YLR370C, strain arc18, stronger effect = lower value 0.996 | S. cerevisiae deletion strains, locus YLR371W, strain rom2, stronger effect = lower value 1.01 | S. cerevisiae deletion strains, locus YLR384C, strain iki3, stronger effect = lower value 0.999 | S. cerevisiae deletion strains, locus YLR418C, strain cdc73, stronger effect = lower value 0.974 | S. cerevisiae deletion strains, locus YML016C, strain PPZ1, stronger effect = lower value 1.01 | S. cerevisiae deletion strains, locus YML032C, strain rad52, stronger effect = lower value 1.05 | S. cerevisiae deletion strains, locus YML120C, strain ndi1, stronger effect = lower value 0.985 | S. cerevisiae deletion strains, locus YML124C, strain tub3, stronger effect = lower value 1.01 | S. cerevisiae deletion strains, locus YMR058W, strain fet3, stronger effect = lower value 0.99 | S. cerevisiae deletion strains, locus YMR078C, strain ctf18, stronger effect = lower value 1.02 | S. cerevisiae deletion strains, locus YMR125W, strain sto1, stronger effect = lower value 0.938 | S. cerevisiae deletion strains, locus YMR129W, stronger effect = lower value 0.992 | S. cerevisiae deletion strains, locus YMR205C, strain PFK2, stronger effect = lower value 1.03 | S. cerevisiae deletion strains, locus YMR223W, strain ubp8, stronger effect = lower value 1.06 | S. cerevisiae deletion strains, locus YMR231W, strain pep5, stronger effect = lower value 0.983 | S. cerevisiae deletion strains, locus YMR263W, strain SAP30, stronger effect = lower value 1.02 | S. cerevisiae deletion strains, locus YMR307W, strain GAS1, stronger effect = lower value 1.1 | S. cerevisiae deletion strains, locus YNL067W, strain RPL9B, stronger effect = lower value 0.998 | S. cerevisiae deletion strains, locus YNL071W, strain lat1, stronger effect = lower value 0.986 | S. cerevisiae deletion strains, locus YNL128W, strain TEP1, stronger effect = lower value 0.985 | S. cerevisiae deletion strains, locus YNL153C, strain GIM3, stronger effect = lower value 1 | S. cerevisiae deletion strains, locus YNL183C, strain NPR1, stronger effect = lower value 0.982 | S. cerevisiae deletion strains, locus YNL209W, strain ssb2, stronger effect = lower value 0.999 | S. cerevisiae deletion strains, locus YNL233W, strain BNI4, stronger effect = lower value 1.02 | S. cerevisiae deletion strains, locus YNL248C, strain rpa49, stronger effect = lower value 0.976 | S. cerevisiae deletion strains, locus YNL250W, strain rad50, stronger effect = lower value 1.02 | S. cerevisiae deletion strains, locus YNL271C, strain bni1, stronger effect = lower value 1.03 | S. cerevisiae deletion strains, locus YNL298W, strain CLA4, stronger effect = lower value 1.02 | S. cerevisiae deletion strains, locus YNL307C, strain MCK1, stronger effect = lower value 1.03 | S. cerevisiae deletion strains, locus YNL322C, strain KRE1 (second series), stronger effect = lower value 0.991 | S. cerevisiae deletion strains, locus YNL322C, strain KRE1, stronger effect = lower value 1.01 | S. cerevisiae deletion strains, locus YNR049C, strain mso1, stronger effect = lower value 0.993 | S. cerevisiae deletion strains, locus YNR052C, strain pop2, stronger effect = lower value 1.01 | S. cerevisiae deletion strains, locus YOL006C, strain TOP1, stronger effect = lower value 1.07 | S. cerevisiae deletion strains, locus YOL012C, strain htz1 1.19 | S. cerevisiae deletion strains, locus YOL147C, strain pex11, stronger effect = lower value 1.01 | S. cerevisiae deletion strains, locus YOR001W, strain rrp6, stronger effect = lower value 0.968 | S. cerevisiae deletion strains, locus YOR061W, strain CKA2, stronger effect = lower value 1.02 | S. cerevisiae deletion strains, locus YOR069W, strain VPS5, stronger effect = lower value 1.01 | S. cerevisiae deletion strains, locus YOR070C, strain gyp1, stronger effect = lower value 0.994 | S. cerevisiae deletion strains, locus YOR080W, strain dia2, stronger effect = lower value 0.995 | S. cerevisiae deletion strains, locus YOR083W, strain WHI5, stronger effect = lower value 1.03 | S. cerevisiae deletion strains, locus YOR106W, strain vam3, stronger effect = lower value 0.998 | S. cerevisiae deletion strains, locus YOR136W, strain idh2, stronger effect = lower value 1.02 | S. cerevisiae deletion strains, locus YOR144C, strain elg1, stronger effect = lower value 1 | S. cerevisiae deletion strains, locus YOR184W, strain ser1, stronger effect = lower value 1.08 | S. cerevisiae deletion strains, locus YOR231W, strain MKK1, stronger effect = lower value 1 | S. cerevisiae deletion strains, locus YOR265W, strain rbl2, stronger effect = lower value 1 | S. cerevisiae deletion strains, locus YOR270C, strain vph1, stronger effect = lower value 0.956 | S. cerevisiae deletion strains, locus YOR290C, strain snf2, stronger effect = lower value 1 | S. cerevisiae deletion strains, locus YOR316C, strain cot1, stronger effect = lower value 1.01 | S. cerevisiae deletion strains, locus YPL051W, strain arl3, stronger effect = lower value 1.02 | S. cerevisiae deletion strains, locus YPL055C, strain LGE1, stronger effect = lower value 0.991 | S. cerevisiae deletion strains, locus YPL078C, strain atp4, stronger effect = lower value 1 | S. cerevisiae deletion strains, locus YPL106C, strain sse1, stronger effect = lower value 1.01 | S. cerevisiae deletion strains, locus YPL240C, strain hsp82, stronger effect = lower value 0.997 | S. cerevisiae deletion strains, locus YPL241C, strain CIN2, stronger effect = lower value 1.01 | S. cerevisiae deletion strains, locus YPL256C, strain CLN2, stronger effect = lower value 0.985 | S. cerevisiae deletion strains, locus YPR119W, strain clb2, stronger effect = lower value 1 | S. cerevisiae deletion strains, locus YPR141C, strain kar3, stronger effect = lower value 1.02 | S. cerevisiae deletion strains, locus YPR163C, strain tif3, stronger effect = lower value 1.01 | S. cerevisiae deletion strains, locus YPR167C, strain met16, stronger effect = lower value 1 | S. cerevisiae deletion strains, strain wtn01, stronger effect = lower value 0.992 | S. cerevisiae strains, strain wild type, stronger effect = lower value 1.02
